High-throughput results (PubChem)
HCV inhibitor = HCV inhibition; Huh7.5.1 HCVcc-Cre infection, luciferase reporter, 44 h; Potency, µM (top dose mostly 41.8 µM), hits mostly inhibitors; 340,000 tested, 3.4% active; active = well fitted inhibition curve with a large enough effect; inconclusive = small, poorly fitted or top-dose-only effect, or another doubt; inactive = no such curve, though single readings can be large or run the other way
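Compounds are dispensed onto cells plated 4 h earlier at 1,000 per well, with HCVcc-Cre virus (about 0.5 moi) added next. Following 44 h of culture, luminescent signal is measured for 15 sec after 15 min with substrate at room temperature.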
HCMV antiviral = blocks human cytomegalovirus replication. HFF cells, HCMV-luciferase reporter, 72 h; stronger effect = lower value. activity change, negative = inhibition, % at 57.5 µM. 410,000 tested, 4.5% active. AID 1259415; in the data active = activity change below about -60%; inconclusive = no clear call, values can overlap the other calls; inactive = above about -39%
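HFF cells seeded 16 h at 37C, treated with compounds, infected with luciferase-reporter HCMV at MOI 1 PFU/cell; luciferase read at 72 h post infection, normalized to buffer-only and Salinomycin controls.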
FMDV inh = antivirals against foot and mouth disease virus; FMDV antiviral cell-based qHTS; AID 1159524; Potency, µM (titrated, usually from 57.9 µM), most hits filed as inhibitors; 410,000 tested, 1.2% active; calls by dose curve; tested in HEK293T cells; note: read-out not given here; nearly all actives have a fitted effect of over 45% in size
Vaccinia mCherry = vaccinia inhibition (mCherry reporter); Vaccinia virus mCherry reporter infection, fluorescence; Potency, µM (doses to about 36.5 µM), most hits filed as inhibitors; 310,000 tested, 0.63% active; calls by dose curve; tested in A549 cells; note: nearly all actives have a fitted effect of over 35% in size
Vaccinia Venus = vaccinia inhibition (Venus reporter); Vaccinia virus Venus reporter expression, fluorescence; Potency, µM (titrated, usually from 36.5 µM), usual class: inhibitors; 330,000 tested, 0.46% active; calls by dose curve; tested in A549 cells; note: nearly all actives have a fitted effect of over 30% in size
Hits are given with their value; . = inactive; ? = inconclusive; / = no result shown; ! = a repeat was not active; [ ] = remark or other dose. Rows were chosen to be rich in hits. Some 7.3% of all compounds tested hit in one or more screens of this group.

SMILES	HCV inhibitor	HCMV antiviral	FMDV inh	Vaccinia mCherry	Vaccinia Venus
CC(=O)COc1nc2c(c(-c3ccco3)c1C#N)CCc1ccccc1-2	11.2µM	/	.	.[7.34 µM]	.[7.34 µM]
Cc1ccc(OCC(=O)c2cc(C)n(Cc3cccs3)c2C)c([N+](=O)[O-])n1	?	-94.1	17.8µM	?	?
CN(C)c1ccc(/C=C2\C=Cc3ccccc32)cc1F	/	/	/	.	.
O=C(N/N=C/c1ccc(Br)s1)c1ccco1	.	.	.	.	.
O=[N+]([O-])c1ccc(-c2nc(Nc3cccc(O)c3)c3ccccc3n2)cc1	6.3µM	.	?	/	/
Cc1cccc(Cn2nc(C(C)(C)C)cc2C(=O)Nc2ccc(F)cc2)c1	?	-93.0	?	.[7.34 µM]	.[7.34 µM]
COc1ccc(C=CC(=O)c2ccc([N+](=O)[O-])cc2)cc1	.	.	.	.	.
CCN(CC)S(=O)(=O)c1ccc(Cl)c(NC(=O)COC(=O)c2cccn2C)c1	5.6µM	.	13µM	?	.
CCOc1cccc(C(=O)Nc2cccc(NC(=O)c3ccco3)c2)c1	?	-62	.	.	.
COc1cc(OC)cc(C(=O)N2CC(=O)Nc3ccc(Cl)cc3C2c2ccccc2)c1 (stereo unspecified)	/	.	.	.	.
CCOc1ccc(C(C)=O)cc1CC(C(N)=O)C(N)=O	.	.	.	.	.
CCOC(=O)C1(Cc2ccc(OC)cc2)CCN(C(=O)CCN2CCCC2=O)CC1	.	-76	.	/	/
c1cnc2nc3c4ccccc4c4ccccc4c3nc2c1	2.8µM	.	.	.	.
C[C@H](CO)N1C[C@H](C)[C@@H](CN(C)S(=O)(=O)c2ccc(F)cc2)Oc2ccc(NS(=O)(=O)c3ccc(F)cc3)cc2C1=O	.	?	.	.	.
O=C(CCn1c(=O)c2ccccc2n(CC(=O)Nc2ccc(F)cc2)c1=O)NCCc1ccccc1	/	.	.	.	.
CSc1ccc(Cn2nnc(C(=O)Nc3ccc(C)cc3Cl)c2N)cc1	/	-78	.	.	.
C=C1C=C(C(F)F)n2ncc(C(=O)NCc3ccc(F)cc3)c2N1	/	/	/	.	.
COc1cc(/C=C(/NC(=O)c2ccccc2)C(=O)Nc2ccccc2)c([N+](=O)[O-])cc1OC	?	.	.	.	.
CC1(C)CC(=O)C=C(c2ccc(-c3ccccc3)cc2)C1	.	.	.	.	.
COc1c(C)cc(Br)cc1C(=O)Nc1ccc(Cc2ccncc2)cc1	?	-72	?	.	.
COc1ccc(OC)c(-c2ccnc(-n3ncc(C(=O)N(C)CCc4ccccn4)c3C)n2)c1	/	/	.	.	.
CCC(=O)Nc1cc2nn(-c3ccc(C)cc3)nc2cc1C	.	-66!	6.3µM	.	.
CCc1ccccc1-n1nnnc1SCC(=O)Nc1cc(C)on1	.	.	.	.	.
CC1(C)CC(=O)C=C(c2cccc(Br)c2)C1	.	-64	.	.	.
CCCCOc1ccc(CC(=O)N(C)O)cc1	/	/	/	.	.
SMILES	HCV inhibitor	HCMV antiviral	FMDV inh	Vaccinia mCherry	Vaccinia Venus
Cc1ccccc1NC(=O)c1nnn(-c2ccc3c(c2)OCCO3)c1N	10µM	.	.	.	.
CCOc1ccc(NC(=O)CN(C)C(=O)c2cn(-c3ccc(F)cc3)nc2-c2cccc(OC)c2)cc1OCC	?	.	.	.	?
Cc1ccc(OCC(O)CN2CCOCC2)c(C)c1 (stereo unspecified)	.	.	.	/	/
CCn1cc(C(=O)NCc2ccccc2OC)c(=O)c2cc(S(=O)(=O)N(C)C)ccc21	14µM	?	.	/	/
Cc1ccc(C(=O)Nc2ccccc2C(=O)OCc2cc(=O)n3nc(C4CC4)sc3n2)cc1	/	.	.	.	.
C[C@@H]1O[C@@H](O[C@@H]2C(=O)c3c(O)cc(O)cc3O[C@H]2c2ccc(O)c(O)c2)[C@H](O)[C@H](O)[C@H]1O	.	.	.	.	.
O=C(CSC1=Nc2ccccc2N=C(c2ccc(F)cc2)C1)NCc1ccccc1	/	.	.	.	.
Cc1ccc(NC(=O)C2CCN(S(=O)(=O)c3ccc4c(c3)NC(=O)C(C)S4)CC2)cc1Cl (stereo unspecified)	?	-99	?	/	/
COc1ccccc1OCCCn1cc(C(=O)c2ccco2)c2ccccc21	11µM	.	.	/	/
COc1cc(NC(=O)c2cc(OC)c(OC)c(OC)c2)c2ncccc2c1	10µM	.	.	.	.
COc1ccc(OC)c(S(=O)(=O)N2CCC(C(=O)Nc3cccc(C(F)(F)F)c3)CC2)c1	?	?	25µM	/	?
O=C(Cn1c(=O)oc2cc(S(=O)(=O)N3CCCCCC3)ccc21)Nc1cccc(C(F)(F)F)c1	/	?	.	.	.
CCOC(=O)c1cccc(NC(=O)Nc2cc(OC)ccc2OC)c1	15.8µM	?	?	.	?
Cc1ccc(C(=O)c2coc3c2C(=O)C(=O)c2ccccc2-3)cc1	?	.	/	.	.
CCOC(=O)c1ccc(N=c2sc(C(=O)OC)cc(=O)n2Cc2ccco2)cc1	22µM	.	.	.	.
CC(=O)NC(CC(C)C)C(=O)NC(Cc1ccccc1)C(=O)CCl (stereo unspecified)	?	.	28µM	.	.
c1ccc(CN(CCN(Cc2ccccn2)Cc2ccccn2)Cc2ccccn2)nc1	/	/	.	.	.
COCC(=O)O[C@]1(CCN(C)CCCc2nc3ccccc3[nH]2)CCc2cc(F)ccc2[C@@H]1C(C)C	?	-98	?	.	?
Cc1cccc(N2CCN(C(=O)c3ccc4nc(-c5ccco5)c(-c5ccco5)nc4c3)CC2C)c1 (stereo unspecified)	10µM	.	25.1µM	/	/
O=C(COc1cccc(Cl)c1)Nc1ccc2c(c1)CCC2	?	-65.8	.	.	.
COC(=O)[C@H](Cc1ccc(C#Cc2ccccc2)cc1)NC(=O)C[C@H]1CCCN(C(=N)N)C1	/	/	.	/	/
CCn1cc(/C=C(\NC(=O)c2cc(OC)c(OC)c(OC)c2)C(=O)NCCCn2ccnc2)c2ccccc21	/	-104	.	.	.
CCc1cccc(CC)c1NC(=O)c1cccc(NC(=O)c2ccccc2)c1	?	-67	.	/	/
CN(C)c1ccc(N2C(=O)CSC2=S)cc1	.	?	.	.	.
COCCCNC(=O)c1cccn2c(=O)c3cc4ccccc4cc3nc12	.	-81	.	/	/
SMILES	HCV inhibitor	HCMV antiviral	FMDV inh	Vaccinia mCherry	Vaccinia Venus
CCOC(=O)c1ccc(N=c2sc(C(=O)OC)cc(=O)n2CCCN2CCOCC2)cc1	?	.	16µM	.	.
Nc1ccc(S(=O)(=O)NC2(C(F)(F)F)NC(=O)N(c3cccc(Cl)c3)C2=O)cc1 (stereo unspecified)	/	.	.	.	.
CON(C)S(=O)(=O)c1cccc(C(=O)NC2CCSc3ccccc32)c1 (stereo unspecified)	?	-74	.	.	.
CC(=O)c1ccc(NC(=O)CSc2nnc(-c3ccco3)c(-c3ccco3)n2)cc1	?	.	.	.	.
CCc1ccc(NC(=O)C(=O)NCCc2sc(-c3ccc(C)cc3)nc2C)cc1	/	.	.	.	.
CCOc1ccc(C(C)=O)cc1COC(=O)C1=COCCO1	10µM	.	.	/	.
O=C(Nc1ccc(S(=O)(=O)N2CCCCCC2)cc1)c1[nH]ncc1[N+](=O)[O-]	/	-87	/	/	/
